PubChem BioAssay AID1224861 (National Center for Advancing Translational Sciences (NCATS), 2016)
Records with an inconclusive call do not appear. A call without a number means that no potency is given here. Activity calls are given as the source filed them. Calls come from the whole dose curve; as a rule, active = well fitted cell-killing curve with a large enough effect; inconclusive = small, poorly fitted or top-dose-only effect, or effect the other way; inactive = flat fitted curve, though single readings scatter.

assay: Compound cytotoxicity measured by an ATP content assay as a counter-screen for lead compounds in human astrocytes; details: human astrocytes viability, ATP luminescence; series mostly up to 46.1 µM
Method: National Center for Advancing Translational Sciences [NCATS] Johns Hopkins University School of Medicine Florida State University Assay Overview: Many compounds can cause cytotoxicity at high compound concentrations. […] The compound cytotoxicity may also cause side effects or toxicity in human. Thus, the compound cytotoxicity needs to be measured in each cell type and each compound incubation time - same as these in the compound screening assay. The compound cytotoxicity can be measured by cell viability assays such as the ATP content assay. We use an ATP content assay kit for cell viability measurement. It measures ATP content (level) in human astrocytes using a luminescence readout that is proportional to viable cell numbers. Decrease in the luminescence signal after the compound treatment indicates reduced cell viability and cell death caused by compound treatment.
Assay Protocol Summary: The medium for astrocytes contains AM basal medium (ScienCell, Cat.# 1801), AGS (ScienCell, Cat.# 1801), 10% FBS, and 1% Pen/Strep. The ATP content assay kit (PerkinElmer, Cat.# 6016731) was used to determine cell viability. The reagent was reconstituted and prepared as described by the manufacturer. Cells were seeded in 384- or 1536-well assay plates and cultured at 37 C with 5% CO2 for 16 to 20 hours. The typical cell seeding density in the 1536-well plate assay is 350 cells/well in 3 ul medium for astrocytes in the tissue cultured treated/PDL coated plates. Compounds were added to cells and incubated for a specific time such as 6, 24, or 72 hours before addition of the reagent mixture of the ATP content assay kit at 1:1 ratio. After incubation at room temperature for 10 minutes, the luminescence intensity in assay plates was measured using a ViewLux plate reader (PerkinElmer). […] The percentage inhibitions of the decreased cell viability by small molecules were then calculated that indicate compound cytotoxicity.

SMILES | Potency
O=C(/C=C/c1ccc(O)cc1)c1ccc(O)cc1O | inactive
COc1cc(NC(C)CCCN)c2ncccc2c1 (stereo not given) | inactive
O=C1c2ccccc2-[n+]2ccc3c([nH]c4ccccc43)c21 | 4.35 µM (active)
O=c1oc2cc(O)ccc2s1 | inactive
COc1ccc2nc(NC(=O)Nc3ccccc3)sc2c1 | 19.5 µM (active)
O=C(O)c1cc([N+](=O)[O-])ccc1NCCCc1ccccc1 | inactive
Oc1ccc(/C=C/c2cc(O)cc(O)c2)cc1 | 10.9 µM (active)
O=C(O)CCC(=O)c1ccc(-c2ccccc2)cc1 | inactive
O=c1cc(-c2ccccc2)oc2cc(O)c(O)c(O)c12 | inactive
Cc1c(NC(=O)c2ccc(C(C)(C)C)cc2)cccc1-c1cn(C)c(=O)c(Nc2ccc(C(=O)N3CCOCC3)cc2)n1 | inactive
CNC1[C@H](O)C(O[C@@H]2C(O)C(O[C@H]3O[C@H]([C@@H](C)NC)CC[C@H]3N)[C@@H](N)C[C@H]2N)OC[C@]1(C)O (stereo not given in full) | inactive
COc1ccc(-c2cc(=S)ss2)cc1 | inactive
CC=CC[C@@H](C)C(=O)[C@H]1C(=O)N[C@@H](C(C)C)C(=O)N(C)CC(=O)N(C)[C@@H](CC(C)C)C(=O)N[C@@H](C(C)C)C(=O)N(C)[C@@H](CC(C)C)C(=O)N[C@@H](C)C(=O)N[C@H](C)C(=O)N(C)[C@@H](CC(C)C)C(=O)N(C)[C@@H](CC(C)C)C(=O)N(C)[C@@H](C(C)C)C(=O)N1C | inactive
O=S(=O)(O)CCSSCCS(=O)(=O)O | inactive
Nc1nc2ccc([N+](=O)[O-])cc2s1 | inactive
COc1cccc2c1C(=O)c1c(O)c3c(c(O)c1C2=O)C[C@@](O)(C(=O)CO)C[C@@H]3O[C@H]1C[C@H](N)[C@H](O[C@@H]2CCCCO2)[C@H](C)O1 | inactive
Cc1cccc(/C=C/c2ccccc2)n1 | inactive
O=C(Nc1cc2cc[nH]c2cn1)c1ccccc1 | 0.489 µM (active)
O=C1c2ccccc2C(=O)c2c1ccc(O)c2O | inactive
O=c1cc(-c2ccccc2)oc2cc(O)cc(O)c12 | inactive

SMILES | Potency
C[C@@H]1CCN(C(=O)CC#N)C[C@H]1N(C)c1ncnc2[nH]ccc12 | inactive
O=C(CS)Nc1ccccc1 | inactive
CC(=NNC(=S)N1CCC1)c1ccccn1 | 17.3 µM (active)
Nc1ccc(N=Nc2ccccc2)c(N)n1 | inactive
O=c1[nH]nc(Sc2ncc([N+](=O)[O-])s2)n1-c1ccc2c(c1)OCCO2 | 1.23 µM (active)
O=C(O)[C@H](CC(=O)N1C[C@@H]2CCCC[C@H]2C1)Cc1ccccc1 | inactive
CC(C(=O)O)c1ccc(-c2ccccc2)c(F)c1 (stereo not given) | inactive
O=C(O)Cc1ccc(-c2ccccc2)cc1 | inactive
CC1(C)OC2=C(C(=O)c3ccccc3C2=O)[C@H](NCc2ccccc2)[C@H]1O | 8.91 µM (active)
CN(C)c1ccc(N=NS(=O)(=O)O)cc1 | inactive
COc1ccc(-c2cc(=O)c3c(O)cc(O)cc3o2)cc1O | inactive
CC(=O)OC(C)OC(=O)C(C)c1ccc(-c2ccccc2)c(F)c1 (stereo not given) | inactive
O=C1C[C@@H](c2ccc(O)cc2)Oc2cc(O)cc(O)c21 | inactive
CC(=O)Oc1cccc2c1C(=O)c1c(OC(C)=O)cc(C(=O)O)cc1C2=O | inactive
CCCC(=O)OC[C@@H](OC(=O)CCC)[C@@H](OC(=O)CCC)[C@H](Cn1c2nc(=O)[nH]c(=O)c-2nc2cc(C)c(C)cc21)OC(=O)CCC | inactive
Cc1ccc(O)c(N=Nc2ccccc2)n1 | 4.35 µM (active)
CC[C@]1(O)C[C@H]2CN(CCc3c([nH]c4ccccc34)[C@@](C(=O)OC)(c3cc4c(cc3OC)N(C=O)[C@H]3[C@@](O)(C(=O)OC)[C@H](OC(C)=O)[C@]5(CC)C=CCN6CC[C@]43[C@@H]65)C2)C1 | inactive
CCOC1OC(=O)C[C@H]1NC(=O)[C@@H]1CCCN1C(=O)[C@@H](NC(=O)c1ccc(N)c(Cl)c1)C(C)(C)C (stereo not given in full) | inactive
O=S(=O)(O)c1ccc2nc(-c3ccccc3)[nH]c2c1 | inactive
CC(C(=O)O)c1ccc(C(=O)c2ccccc2)s1 (stereo not given) | inactive
